In all, about 220,000 compounds went through this assay and about 5,700 (2.6%) were called active. A call without a number means that no potency is given here. About 18% were inconclusive and are not listed. This is one part of a sample in which actives are shown more often than they occur. Calls come from the whole dose curve; as a rule, active = well fitted inhibition curve with a large enough effect; inconclusive = small, poorly fitted or top-dose-only effect; inactive = no such curve, though single readings can be large or run the other way.
Potency is the fitted concentration of half-maximal effect.

The target in the assay is Lysine-specific demethylase 5B (Homo sapiens) (UniProt Q9UGL1). Kind of assay: Primary screen for KDM5B Histone Demethylases FDH-coupled qHTS. Note: nearly all actives have a fitted effect of over 70% in size. Particulars: FDH-coupled NADH fluorescence (FDH is formaldehyde dehydrogenase); series mostly up to 57.7 µM. Put shortly: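 Compound dilutions met 200 nM (final) KDM5BΔAP for 10 min at room temperature before substrate addition. The substrate mix held 12.5 µM H3K4me3 with cofactors 25 µM α-ketoglutarate and 50 µM Fe²⁺. NADH signal gain over 30 min defined activity.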
Chain of Lysine-specific demethylase 5B (Homo sapiens) (Q9UGL1 whole entry, looked up): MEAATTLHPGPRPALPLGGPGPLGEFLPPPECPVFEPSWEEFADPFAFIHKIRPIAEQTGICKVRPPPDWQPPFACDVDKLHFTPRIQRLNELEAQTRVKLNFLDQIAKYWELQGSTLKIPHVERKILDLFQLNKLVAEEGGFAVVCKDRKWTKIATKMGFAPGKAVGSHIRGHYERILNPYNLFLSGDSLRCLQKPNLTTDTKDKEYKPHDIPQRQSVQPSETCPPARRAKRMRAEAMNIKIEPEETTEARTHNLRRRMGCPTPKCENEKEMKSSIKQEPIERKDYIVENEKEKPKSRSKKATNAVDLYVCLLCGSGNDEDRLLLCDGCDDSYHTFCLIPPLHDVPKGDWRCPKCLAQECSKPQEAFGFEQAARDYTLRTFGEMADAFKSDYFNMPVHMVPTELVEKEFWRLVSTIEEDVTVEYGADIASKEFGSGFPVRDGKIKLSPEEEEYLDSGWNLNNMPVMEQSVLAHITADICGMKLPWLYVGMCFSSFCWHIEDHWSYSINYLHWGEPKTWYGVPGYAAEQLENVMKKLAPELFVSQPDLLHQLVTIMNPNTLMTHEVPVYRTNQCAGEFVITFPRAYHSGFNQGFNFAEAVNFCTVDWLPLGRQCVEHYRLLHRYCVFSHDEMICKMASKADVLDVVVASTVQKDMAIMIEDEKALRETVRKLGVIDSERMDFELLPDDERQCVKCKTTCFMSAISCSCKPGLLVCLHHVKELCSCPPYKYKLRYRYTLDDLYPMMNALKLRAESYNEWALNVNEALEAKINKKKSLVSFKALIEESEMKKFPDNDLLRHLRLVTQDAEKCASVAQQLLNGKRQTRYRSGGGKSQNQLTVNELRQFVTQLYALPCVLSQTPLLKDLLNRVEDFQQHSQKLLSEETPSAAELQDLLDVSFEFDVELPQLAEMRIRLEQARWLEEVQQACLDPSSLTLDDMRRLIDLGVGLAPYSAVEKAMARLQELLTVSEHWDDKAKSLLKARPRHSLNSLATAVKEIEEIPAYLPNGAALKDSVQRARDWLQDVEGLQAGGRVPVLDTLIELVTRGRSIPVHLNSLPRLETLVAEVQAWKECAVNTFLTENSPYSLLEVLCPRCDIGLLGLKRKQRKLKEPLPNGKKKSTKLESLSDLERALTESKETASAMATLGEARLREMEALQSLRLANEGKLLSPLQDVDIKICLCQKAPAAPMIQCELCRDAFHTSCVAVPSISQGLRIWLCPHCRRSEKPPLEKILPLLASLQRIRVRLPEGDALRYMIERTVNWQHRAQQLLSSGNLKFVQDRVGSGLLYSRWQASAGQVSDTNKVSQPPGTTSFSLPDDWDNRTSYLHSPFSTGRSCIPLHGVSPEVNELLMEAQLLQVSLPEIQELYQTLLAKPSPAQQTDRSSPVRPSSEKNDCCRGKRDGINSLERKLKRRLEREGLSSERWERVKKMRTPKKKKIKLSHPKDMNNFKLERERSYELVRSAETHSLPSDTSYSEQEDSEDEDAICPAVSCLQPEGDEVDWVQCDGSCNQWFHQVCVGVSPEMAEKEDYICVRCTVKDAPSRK
A general note: Quantitative high-throughput screening tests each substance at several concentrations.
`O=C(Nc1ccc(Cl)cc1)C1CCN(C(=O)c2ncn3c2COC(c2ccc(F)cc2)C3)CC1` (stereo not given): the Potency entry is “inactive”.

For `CCC(C)c1ccc(-n2c(SCC(=O)N3CCC3)nc3ccccc3c2=O)cc1` (stereo not given), the Potency entry is “inactive”.

In the case of `CCCCCCCCCCS(=O)(=O)CCSC(=N)N`, the Potency entry is “inactive”.

In the case of `O=C(NCc1ccc(Cl)nc1)c1cnn2ncccc12`, the Potency is 31.6 µM (active).

Turning to `c1coc(-c2nc(-c3cccs3)no2)c1`, the Potency result is “inactive”.

`CCc1noc(-c2cccn3c(CNC(=O)C(CC)c4ccccc4)nnc23)n1` (stereo not given): the Potency is 28.2 µM (active).

Turning to `COc1nccnc1NC1CCN(C(=O)CCc2ccccc2)CC1`, the Potency is 25.1 µM (active).

On to `COc1cccc(NC(=O)C2(C#N)CCCC2)c1`, for which the Potency result was “inactive”.

As to `CN(C)C(=O)c1nc(-c2cccnc2)c2ccccn12`, the Potency entry is “inactive”.

As to `Cc1[nH]c(=O)[nH]c(=O)c1CCC(=O)Nc1nc(C(C)C)cs1`, the Potency entry was “inactive”.

Regarding `Cn1nccc1C(=O)NC1CCCN(c2cc(-c3ccc(F)cc3)[nH]n2)C1` (stereo not given), the Potency entry was “inactive”.

With `O=C(CCc1ncc(-c2ccccc2)o1)Nc1nc2ccccc2s1`, the Potency entry is “inactive”.

As for `COCc1nc(C2CCCN(C(=O)CCC3CCCC3)C2)no1` (stereo not given), the Potency result was “inactive”.

On to `NS(=O)(=O)c1ccc(F)c(C(=O)NCc2noc(-c3ccco3)n2)c1`, for which the Potency result was “inactive”.

For the compound `Cc1cc(C)c(-c2cc(C(=O)Nc3ccccc3C(F)(F)F)[nH]n2)c(O)c1`, the Potency entry is “inactive”.

Regarding `N#Cc1cccc(CN2C[C@H](O)C[C@H]2c2nc(-c3ccccn3)no2)c1`, the Potency entry was “inactive”.

In the case of `COc1ccccc1C(=O)N1CCC(n2cnnc2C2CC2)CC1`, the Potency result was “inactive”.

Take `COc1ccc(OC2CCN(C(C)=O)CC2)c(C(=O)NCCc2ccccc2OC)c1`: the Potency is 25.1 µM (active).

Regarding `CN(C)C[C@@H]1CN(c2ncccn2)C[C@H]1NC(=O)c1cc(Cl)ccc1F`, the Potency was 31.6 µM (active).

Take `CSc1ccc(CCNc2nc(-c3ccccc3F)no2)cc1`: the Potency entry was “inactive”.

In the case of `O=C(c1nc(-c2cccnc2)c2cnccn12)N1CCN(c2ncccn2)CC1`, the Potency result is “inactive”.

As to `O=C(CSc1nc2ccccc2nc1N1CCCC1)N1CCN(c2ccccc2)CC1`, the Potency entry was “inactive”.

Regarding `O=C1NC2(CCN(C(=O)c3ccccc3)C2)COc2ccccc21` (stereo not given), the Potency result was “inactive”.

`CCCCn1cnc2c1c(=O)n(CC(=O)Nc1ccccc1C)c(=O)n2CCCC`: the Potency entry was “inactive”.

Turning to `O=C(Nc1ccc(-c2nnc3n2CCCC3)cc1)c1ccccn1`, the Potency entry is “inactive”.

As for `COc1cccc(C2Cn3nnc(-c4nc(-c5ccccc5F)no4)c3CO2)c1` (stereo not given), the Potency result is “inactive”.

Consider `CC(C)NC(=O)NCC1Cn2cccc2C(=O)N1Cc1ccccc1` (stereo not given), for which the Potency entry is “inactive”.

In the case of `O=C(c1cc(-c2ccc(O)cc2)on1)N1CCOCC1`, the Potency entry was “inactive”.

On to `Cc1ccc(NC(=O)Cn2cccc2-c2nc(-c3ccc4c(c3)OCO4)no2)cc1Cl`, for which the Potency result was “inactive”.

As for `O=C(c1ccc(Cl)cc1)N(Cc1ccco1)c1ccc(O)cc1`, the Potency result is “inactive”.

(Values after PubChem BioAssay AID1347165 (National Center for Advancing Translational Sciences (NCATS), 2019).)
